A selection follows.
aSyn 5UTR act: Activators via SNCA 5'UTR binding, MLPCN | alpha-synuclein 5'UTR reporter, activators screen | activity score, % (tested at 7.5 µM), hits read low | 7.1% of 300,000 active | AID 1814; in the data active means activity score below about -60%
An asterisk follows results filed as active.

SMILES	aSyn 5UTR act
CC(=O)c1ccc(NC(=O)CSc2nc(N)c3cc4c(nc3n2)CCCC4)cc1	-78.9*
CC(=O)c1cccc(NC(=O)CSc2ccc(-c3ccc4c(c3)OCO4)nn2)c1	-87.0*
c1ccc(Cn2cc(CSc3ccccc3)nn2)cc1	-137.1*
Cc1ccc2cc(NC(=O)c3ccccc3)ccc2n1	-84.5*
Cc1ccc(Nc2nc(-c3ccc(F)cc3)cs2)nc1	-174.9*
O=C(Nc1ccc2c(c1)OCO2)c1c(Cl)nc2sccn12	-205.5*
Clc1ccc(-n2nnc(-c3nccs3)n2)cc1Cl	-91.5*
O=C(Nc1cccnc1Cl)c1cc2ccccc2o1	-166.1*
COc1ccc([C@@H]2[C@@H]3C(=O)N(C(C)(C)C)C(=O)[C@@H]3[C@]3(Cc4ccccc4)C(=O)N(c4cccc(C)c4)C(=O)N23)cc1	-62.9*
c1ccc2sc(-c3ccncc3)nc2c1	-111.4*
COc1cccc(Nc2nc(CC(C)=O)ns2)c1	-86.3*
Cc1cc(C(=O)COC(=O)C2=COCCO2)c(C)n1-c1ccc2c(c1)OCO2	-134.3*
COC(=O)Cn1c(=NC(=O)c2ccc(Cl)s2)sc2cc(C)ccc21	-184.1*
Oc1[nH]c2ccccc2c1C=Nc1ccccc1	-130.2*
O=C(NCc1ccco1)/C(=C/c1cccc(C(F)(F)F)c1)c1nc2ccccc2[nH]1	-84.2*
Cc1nc(Nc2ccncc2)c2oc3ccccc3c2n1	-66.1*
O=C(Nc1nccs1)c1csc2c1CCCC2	-128.9*
CCOC(=O)c1sc(NC(=O)c2cccc(S(=O)(=O)N3c4ccccc4CC3C)c2)cc1C (centres undefined)	79.5
Nc1nnnn1/N=C/C(Br)=C/c1ccccc1	-250.6*
O=[N+]([O-])c1cccc(-c2nc(-c3ccccc3)no2)c1	-133.9*
Cc1ccc(NC(=O)C2CCCN(C(=O)c3ccc(Cl)cc3)C2)cc1C (centres undefined)	-100.5*
Nc1ccccc1C(=O)N=Nc1[nH]c(N)c2ccccc12	-100.8*
CC(=O)Nc1ccc(-c2nc3c(C)cccc3[nH]2)cc1	-140.8*
Cc1ccccc1NC(=O)Nc1ccccn1	-110.7*
CN(C)S(=O)(=O)c1cccc(C(=O)Nc2ccc(Cl)cn2)c1	-116.2*
SMILES	aSyn 5UTR act
CC(=O)c1c(C)[nH]c(C(=O)Nc2ccccc2Cl)c1C	-62.6*
C/C(=N\NC(=O)C1COc2ccccc2O1)c1ccccn1 (centres undefined)	98.2
COc1ccccc1NC(=O)CSc1nnc(-c2ccccn2)o1	-65.9*
CC(=O)c1c(C)[nH]c(C(=O)CSc2nnc3ccccn23)c1C	-84.7*
CCOC(=O)Nc1nc(-c2ccccc2)c(C(=O)c2ccc(Cl)cc2)s1	113.7
Cn1c(N)c(C(C[N+](=O)[O-])c2c(F)cccc2Cl)c(=O)n(C)c1=O (centres undefined)	-65.6*
CC(=O)Oc1c(-c2ccc(Br)o2)oc2ccccc2c1=O	-66.5*
O=C(NCc1cccnc1)NC1(C(F)(F)F)Oc2ccccc2O1	-66.5*
COC(=O)c1sccc1N/N=C/c1ccc(OC)c(OC)c1OC	-140.1*
O=C(Nc1nccs1)c1ccc(NC(=O)c2ccco2)cc1	-141.5*
c1ccc(-c2noc(-c3ccc4ccccc4c3)n2)cc1	76.6
COC(=O)c1sc(-c2ccc(Cl)cc2)cc1N	-101.1*
O=C(/C=C/c1ccco1)Nc1ccc(C(=O)N2CCOCC2)cc1	-74.9*
Cc1ccc(Cn2cccc(NC(=O)c3ccco3)c2=O)cc1	-78.5*
COc1ccccc1CNc1ccc2c(c1)CCC2	-82.0*
O=C(Nc1cccc(Cl)c1)c1ccc(OC(=S)N2CCOCC2)cc1	-182.4*
O=C(O)CCCn1c(O)c(C=C2N=c3ccccc3=N2)sc1=S	-88.9*
CC1CCN(C(=O)CSCC(=O)Nc2nc(-c3cccs3)cs2)CC1	-89.3*
O=C(Nc1nnc(-c2ccccc2F)s1)Nc1ccccc1F	-154.8*
O=C(N/N=C/c1ccc(O)cc1)c1cccc(N/N=C/c2ccc(O)cc2)c1	-107.7*
CC(SCc1ccccc1)C(=O)Nc1ccc2c(c1)OCO2 (centres undefined)	-66.5*
Cc1ccnc(NC(=O)CCCc2ccccc2)c1	-181.6*
COc1ccc(/C=C/C2=NC(=C\N(C)C)/C(=O)O2)cc1	-151.2*
CCn1nnc(NC(=O)c2sc3ccccc3c2Cl)n1	-82.5*
O=C(Nc1cc2c(cc1Br)OCCO2)c1cccs1	-141.9*
SMILES	aSyn 5UTR act
CC(=O)c1ccc(NC(=O)[C@@H]2CCCN2C(=O)OC(C)(C)C)cc1	-94.5*
COc1ccc(CCNC(=O)C2CC(c3ccc([N+](=O)[O-])cc3)=NO2)cc1 (centres undefined)	-69.1*
COc1ccc2c(c1)CCC1C2=NN(/C(C)=C/C(C)=O)C1c1cccc(F)c1 (centres undefined)	-66.4*
COc1ccc(/C=C/C(=O)NC(=S)N2CCN(c3ccccn3)CC2)cc1	-121.6*
CCOC(=O)c1ccc(NC(=O)CSc2nc(SC)ns2)cc1	-107.1*
COC(=O)c1ccc(Nc2nc(C)cc(C)n2)cc1	-82.9*
CN(C)Cc1c(O)ccc2cc(-c3nc4ccccc4n3C)c(=O)oc12	-70.4*
COc1ccc(C(=O)Nc2nc3ccc(OC)cc3s2)cc1	-276.6*
CC(=O)Nc1nc(-c2ccc3c(c2)CCN3S(C)(=O)=O)cs1	-207.0*
O=c1cc(-c2ccc3c(c2)OCO3)oc2ccccc12	-296.7*
COc1ccc(C/C(C)=N/NC(=S)Nc2ccccc2F)cc1	-151.8*
Cc1cc(N/N=C/c2ccc([N+](=O)[O-])o2)nc2ccccc12	-133.2*
CC(C)c1cc(C(=O)NCCc2ccccc2)no1	-200.7*
Cc1cccc(C(=O)OCC(=O)c2ccc3c(c2)OCO3)c1O	-153.5*
COC(=O)c1sccc1N/N=C/c1cccc(Oc2ccccc2)c1	-64.1*
COc1ccc(C2C(C#N)=C(N)Nc3nc4ccccc4n32)cc1 (centres undefined)	-179.4*
Cc1ccc(S(=O)(=O)N(C(=O)c2ccncc2)c2ccc(OC(=O)c3ccncc3)c3ccccc23)cc1	-64.8*
CNc1nc(C)nc(-c2ccccc2O)n1	-75.0*
COc1ccc(/C=C2\CCC(C3CCCC3)C2=O)cc1OC (centres undefined)	-74.8*
COc1ccc(CNC(=O)Nc2cccc(C)c2)cc1	-152.6*
O=C(N/N=C/c1ccccc1Cl)c1n[nH]c2c1CCCC2	83.5
CSc1ccccc1NC(=O)CSCc1ccc(C)cc1	-112.8*
N/C(=N/OC(=O)c1ccccc1Cl)c1ncc([N+](=O)[O-])s1	-80.4*
O=[N+]([O-])c1cccc2ccc(/C=C/c3cccc(Br)c3)nc12	-107.1*
COc1ccc(CCn2c(C3CCCCC3)nc3c(c(=O)c4ccccc4n3C)c2=O)cc1	75.0
SMILES	aSyn 5UTR act
Oc1ccccc1OCc1nc2ccccc2s1	-113.4*
CC1=CC(=C2C(=O)c3ccccc3C2=O)C=C(C)O1	-128.6*
CCOC(=O)c1ccc(-c2ccc(/C=N/NC(=O)CN(c3ccccc3Cl)S(C)(=O)=O)o2)cc1	-152.9*
O=C(NCC1COc2ccccc2O1)c1ccc(Cl)cc1 (centres undefined)	-92.6*
Cc1sc2nc3ccc(NCc4ccco4)nn3c(=O)c2c1C	-118.6*
CC1=NNC(=O)/C1=C\c1cn(-c2ccccc2)nc1-c1ccc(Cl)cc1	98.4
COc1ccc(-c2noc(N(C)CC(=O)Nc3cccc(C(F)(F)F)c3)n2)cc1	-76.3*
Cc1ccc2nc(NC(=O)CSc3nncc(=O)n3N)sc2c1	-98.5*
Cc1cccc(S(=O)(=O)Nc2ccc(-c3nc4ccc(C)cc4s3)cc2)c1	-171.8*
O=C(Nc1ccc(S(=O)(=O)N2CCOCC2)cc1)c1ccc([N+](=O)[O-])o1	-119.6*
CCOC(=O)c1sc(=NC(=O)c2ccc(OC)c(OC)c2)n(C)c1C	-68.9*
COC(=O)c1ccccc1NC(=O)CSc1nnc(-c2ccc(C)cc2)o1	-129.8*
O=C(NCCc1ccccc1)c1cccs1	-93.9*

Source: PubChem BioAssay
